Our source for the growth yield values is the supplement of paper PMC8007513.

Structures can show the parent of a compound that is named as a salt. ± gives the standard error. The whole screen tested about 1,300 compounds, of which about 130 (10%) showed an effect of 50% or more. The sample as a whole holds a higher share of strong results than the screen did.

The test concerns Trichoderma virens ATCC 9645. Description: growth yield (OD600) with compound + IPBC relative to untreated control; higher = less growth inhibition. The note with it: compound concentration: 100 uM, IPBC concentration: 200 ng/ml. The method, boiled down: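 Plates were read for OD600 at 40 h and 72 h after Trichoderma virens ATCC 9645 spores (15,000 spores ml^−1 in potato dextrose broth) were grown at 30 °C with library compounds at 100 μM final, with or without a biocide at 200 ng ml^−1. Growth is stated relative to the control with neither agent, as the mean of duplicate screens.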

On to `NC(=O)NC1NC(=O)NC1=O` (stereo not drawn) [Allantoin] + CCCCNC(=O)OCC#CI [3-iodo-2-propynyl butylcarbamate (IPBC)], for which the growth yield runs as follows: (40 h) 83.71 ± 0.48%; (72 h) 89.2 ± 2.2%.

With `CC(C)OC(=O)C(C)(C)Oc1ccc(C(=O)c2ccc(Cl)cc2)cc1` [Fenofibrate] + CCCCNC(=O)OCC#CI [3-iodo-2-propynyl butylcarbamate (IPBC)], the growth yield amounted to 65.4 ± 1.3% (40 h) and 76.3 ± 1.9% (72 h).

For the molecule `O=c1[nH]cc(F)c(=O)[nH]1` [5-fluorouracil] + CCCCNC(=O)OCC#CI [3-iodo-2-propynyl butylcarbamate (IPBC)], the growth yield by setting is: (40 h) 36.9%; (72 h) 58.1 ± 1.3%.

With `Nc1nc(=O)[nH]cc1F` [Flucytosine] + CCCCNC(=O)OCC#CI [3-iodo-2-propynyl butylcarbamate (IPBC)], the growth yield came out at 88.5 ± 2.1% (40 h) and 90.4 ± 0.63% (72 h).

For the molecule `CCN(CC)C(C)C(=O)c1ccccc1` (stereo not drawn) [Amfepramone hydrochloride] + CCCCNC(=O)OCC#CI [3-iodo-2-propynyl butylcarbamate (IPBC)], the growth yield (40 h) worked out at 102 ± 15% and the growth yield (72 h) turned out to be 102 ± 9.3%.

As to `O=C1C(CC[S+]([O-])c2ccccc2)C(=O)N(c2ccccc2)N1c1ccccc1` (stereo not drawn) [Sulfinpyrazone] + CCCCNC(=O)OCC#CI [3-iodo-2-propynyl butylcarbamate (IPBC)], the growth yield (40 h) worked out at 106 ± 9.2% and the growth yield (72 h) turned out to be 105 ± 2.4%.

For `Cc1ccc(/C(=C\CN2CCCC2)c2ccccn2)cc1` [Triprolidine hydrochloride] + CCCCNC(=O)OCC#CI [3-iodo-2-propynyl butylcarbamate (IPBC)], the growth yield by setting is: (40 h) 96.1 ± 6.5%; (72 h) 100 ± 1.6%.

Take `CN1CCN2c3ccccc3Cc3ccccc3C2C1` (stereo not drawn) [Mianserine hydrochloride] + CCCCNC(=O)OCC#CI [3-iodo-2-propynyl butylcarbamate (IPBC)]: the growth yield (40 h) is 82.6 ± 1.3% and the growth yield (72 h) was determined as 94.1 ± 1.8%.

Regarding `CN1CCC(=C2c3ccccc3Sc3ccccc32)CC1` [Pimethixene maleate] + CCCCNC(=O)OCC#CI [3-iodo-2-propynyl butylcarbamate (IPBC)], the growth yield came to 56.1 ± 1.4% (40 h) and 88 ± 2% (72 h).

`CSc1ccc2c(c1)C(N1CCN(C)CC1)Cc1ccccc1S2` (stereo not drawn) [Methiothepin maleate] + CCCCNC(=O)OCC#CI [3-iodo-2-propynyl butylcarbamate (IPBC)]: the growth yield came out at 2.06 ± 0.16% (40 h) and 1.78 ± 0.1% (72 h).

For the molecule `CC1(C)O[C@@H]2[C@@H](CO[C@@]3(COS(N)(=O)=O)OC(C)(C)O[C@@H]23)O1` [Topiramate] + CCCCNC(=O)OCC#CI [3-iodo-2-propynyl butylcarbamate (IPBC)], the growth yield reads like this: (40 h) 89 ± 5.1%; (72 h) 93.1 ± 5.9%.

For the molecule `CC(C)(Oc1ccc(C2CC2(Cl)Cl)cc1)C(=O)O` (stereo not drawn) [Ciprofibrate] + CCCCNC(=O)OCC#CI [3-iodo-2-propynyl butylcarbamate (IPBC)], the growth yield is, setting by setting: (40 h) 78.9 ± 3.6%; (72 h) 82.2 ± 1.7%.

For `O=c1[nH]c(=O)n([C@H]2C[C@H](O)[C@@H](CO)O2)cc1C(F)(F)F` [Trifluridine] + CCCCNC(=O)OCC#CI [3-iodo-2-propynyl butylcarbamate (IPBC)], the growth yield is, setting by setting: (40 h) 90.4 ± 6.2%; (72 h) 92.7 ± 4%.

For `O=c1[nH]c(=O)n([C@H]2C[C@H](O)[C@@H](CO)O2)cc1F` [Floxuridine] + CCCCNC(=O)OCC#CI [3-iodo-2-propynyl butylcarbamate (IPBC)], the growth yield (40 h) came to 4.45% and the growth yield (72 h) worked out at 19.1 ± 2.3%.

For the molecule `O=c1[nH]c(=O)n([C@H]2C[C@H](O)[C@@H](CO)O2)cc1I` [Idoxuridine] + CCCCNC(=O)OCC#CI [3-iodo-2-propynyl butylcarbamate (IPBC)], the growth yield by setting is: (40 h) 87.8 ± 2.1%; (72 h) 89.04 ± 0.52%.

Regarding `O=C(NCCNCC(O)COc1ccc(O)cc1)N1CCOCC1` (stereo not drawn) [Xamoterol hemifumarate] + CCCCNC(=O)OCC#CI [3-iodo-2-propynyl butylcarbamate (IPBC)], the growth yield (40 h) was 92.4 ± 1.6% and the growth yield (72 h) worked out at 94.39 ± 0.63%.

Take `COc1cccc2c1C(=O)c1c(O)c3c(c(O)c1C2=O)C[C@@](O)(C(=O)CO)C[C@@H]3O[C@H]1C[C@H](N)[C@H](O)[C@H](C)O1` [Doxorubicin hydrochloride] + CCCCNC(=O)OCC#CI [3-iodo-2-propynyl butylcarbamate (IPBC)]: the growth yield was determined as 8.1 ± 1.1% (40 h) and 34.8 ± 20% (72 h).

Consider `COc1cccc2c1C(=O)c1c(O)c3c(c(O)c1C2=O)C[C@@](O)(C(C)=O)C[C@@H]3O[C@H]1C[C@H](N)[C@H](O)[C@H](C)O1` [Daunorubicin hydrochloride] + CCCCNC(=O)OCC#CI [3-iodo-2-propynyl butylcarbamate (IPBC)], for which the growth yield (40 h) was found to be 9.21 ± 1.6% and the growth yield (72 h) turned out to be 44.7 ± 1.3%.

In the case of `COc1cccc2c1C(=O)c1c(O)c3c(c(O)c1C2=O)C[C@@](O)(C(=O)CO)C[C@@H]3O[C@H]1C[C@H](N)[C@@H](O)[C@H](C)O1` [Epirubicin hydrochloride] + CCCCNC(=O)OCC#CI [3-iodo-2-propynyl butylcarbamate (IPBC)], the growth yield was found to be 42.7 ± 0.48% (40 h) and 95.33 ± 0.32% (72 h).

For `CO[C@@H]1[C@@H](O[C@@H]2O[C@H](C)[C@@H](O[C@H]3C[C@@](C)(O)[C@@H](OC(=O)CC(C)C)[C@H](C)O3)[C@H](N(C)C)[C@H]2O)[C@@H](CC=O)C[C@@H](C)[C@@H](O)/C=C/C=C/C[C@@H](C)OC(=O)C[C@H]1OC(C)=O` [Josamycin] + CCCCNC(=O)OCC#CI [3-iodo-2-propynyl butylcarbamate (IPBC)], the growth yield (40 h) worked out at 100 ± 4.5% and the growth yield (72 h) is 103 ± 3.5%.

For the molecule `Nc1cc(C(Cl)=C(Cl)Cl)c(S(N)(=O)=O)cc1S(N)(=O)=O` [Clorsulon] + CCCCNC(=O)OCC#CI [3-iodo-2-propynyl butylcarbamate (IPBC)], the growth yield came out at 86.4 ± 2.2% (40 h) and 90.8 ± 3.1% (72 h).

With `C[C@H](O)C(=O)Nc1c(I)c(C(=O)NC(CO)CO)c(I)c(C(=O)NC(CO)CO)c1I` [Iopamidol] + CCCCNC(=O)OCC#CI [3-iodo-2-propynyl butylcarbamate (IPBC)], the growth yield (40 h) is 101 ± 5.7% and the growth yield (72 h) was found to be 101 ± 3.8%.

As for `CN(C)C(=N)NC(=N)N` [Metformin hydrochloride] + CCCCNC(=O)OCC#CI [3-iodo-2-propynyl butylcarbamate (IPBC)], the growth yield by setting is: (40 h) 85.9 ± 4.9%; (72 h) 88 ± 2.2%.

For the molecule `O=C1OCCN1/N=C/c1ccc([N+](=O)[O-])o1` [Furazolidone] + CCCCNC(=O)OCC#CI [3-iodo-2-propynyl butylcarbamate (IPBC)], the growth yield reads like this: (40 h) 76.2 ± 8.6%; (72 h) 88.9 ± 5.2%.

Regarding `N=C(N)NCCN1CCCCCCC1` [Guanethidine sulfate] + CCCCNC(=O)OCC#CI [3-iodo-2-propynyl butylcarbamate (IPBC)], the growth yield runs as follows: (40 h) 81.3 ± 4.1%; (72 h) 90.2 ± 4.4%.

Consider `COC[C@@H](NC(C)=O)C(=O)NCc1ccccc1` [Lacosamide] + CCCCNC(=O)OCC#CI [3-iodo-2-propynyl butylcarbamate (IPBC)], for which the growth yield is, setting by setting: (40 h) 85.6 ± 1.4%; (72 h) 93.66 ± 0.73%.

For `CN(C)CCCN1c2ccccc2CCc2ccccc21` [Imipramine hydrochloride] + CCCCNC(=O)OCC#CI [3-iodo-2-propynyl butylcarbamate (IPBC)], the growth yield is, setting by setting: (40 h) 81 ± 1.9%; (72 h) 96.28 ± 0.21%.

Consider `CN(C)CCCN1c2ccccc2Sc2ccc(C(F)(F)F)cc21` [Triflupromazine hydrochloride] + CCCCNC(=O)OCC#CI [3-iodo-2-propynyl butylcarbamate (IPBC)], for which the growth yield by setting is: (40 h) 46.4 ± 2.9%; (72 h) 81.3 ± 4.3%.

Regarding `CNCCCN1c2ccccc2CCc2ccccc21` [Desipramine hydrochloride] + CCCCNC(=O)OCC#CI [3-iodo-2-propynyl butylcarbamate (IPBC)], the growth yield is 70.4 ± 1.4% (40 h) and 93.5 ± 3.4% (72 h).

Consider `CN1CCN(CCCN2c3ccccc3Sc3ccc(C(F)(F)F)cc32)CC1` [Trifluoperazine dihydrochloride] + CCCCNC(=O)OCC#CI [3-iodo-2-propynyl butylcarbamate (IPBC)], for which the growth yield was determined as 4.45 ± 0.95% (40 h) and 3.46 ± 0.1% (72 h).

On to `CC(=O)c1ccc2c(c1)N(CCCN(C)C)c1ccccc1S2` [Acetopromazine maleate salt] + CCCCNC(=O)OCC#CI [3-iodo-2-propynyl butylcarbamate (IPBC)], for which the growth yield (40 h) was 70.84 ± 0.32% and the growth yield (72 h) was found to be 91.6 ± 0.94%.

For the molecule `OCCN1CCN(CCCN2c3ccccc3Sc3ccc(C(F)(F)F)cc32)CC1` [Fluphenazine dihydrochloride] + CCCCNC(=O)OCC#CI [3-iodo-2-propynyl butylcarbamate (IPBC)], the growth yield (40 h) was 2.86% and the growth yield (72 h) worked out at 2.31 ± 0.21%.

In the case of `CC(=O)c1ccc2c(c1)N(CCCN1CCC(CCO)CC1)c1ccccc1S2` [Piperacetazine] + CCCCNC(=O)OCC#CI [3-iodo-2-propynyl butylcarbamate (IPBC)], the growth yield reads like this: (40 h) 55%; (72 h) 94.8%.

`OC(CCCN1CCCCC1)(c1ccccc1)c1ccccc1` [Diphenidol hydrochloride] + CCCCNC(=O)OCC#CI [3-iodo-2-propynyl butylcarbamate (IPBC)]: the growth yield reads like this: (40 h) 89.4 ± 2.4%; (72 h) 96.7 ± 3.4%.

Turning to `CN(C)CCCN1c2ccccc2Sc2ccccc21` [Promazine hydrochloride] + CCCCNC(=O)OCC#CI [3-iodo-2-propynyl butylcarbamate (IPBC)], the growth yield came out at 71.95 ± 0.16% (40 h) and 90.8 ± 3.8% (72 h).

For `CC(=O)N[C@@H](CC(=O)N[C@@H](CCC(=O)O)C(=O)O)C(=O)O` [Spaglumic acid] + CCCCNC(=O)OCC#CI [3-iodo-2-propynyl butylcarbamate (IPBC)], the growth yield was determined as 95.6 ± 7.3% (40 h) and 95.1 ± 7% (72 h).

For the molecule `COc1ccc(C(=O)NCc2cccnc2)cc1C(=O)NCc1cccnc1` [Picotamide monohydrate] + CCCCNC(=O)OCC#CI [3-iodo-2-propynyl butylcarbamate (IPBC)], the growth yield is, setting by setting: (40 h) 91.2 ± 5.1%; (72 h) 97 ± 3.9%.

For `CC(CN(C)C)CN1c2ccccc2CCc2ccccc21` (stereo not drawn) [Trimipramine maleate salt] + CCCCNC(=O)OCC#CI [3-iodo-2-propynyl butylcarbamate (IPBC)], the growth yield is, setting by setting: (40 h) 75.1 ± 0.79%; (72 h) 93.97 ± 0.84%.

In the case of `CN1CCOC(c2ccccc2)c2ccccc2C1` (stereo not drawn) [Nefopam hydrochloride] + CCCCNC(=O)OCC#CI [3-iodo-2-propynyl butylcarbamate (IPBC)], the growth yield came to 83.4 ± 1.1% (40 h) and 93.1 ± 1.1% (72 h).

For the molecule `CC(=O)OCC1=C(C(=O)O)N2C(=O)[C@@H](N)[C@H]2SC1` [Cephalosporanic acid, 7-amino] + CCCCNC(=O)OCC#CI [3-iodo-2-propynyl butylcarbamate (IPBC)], the growth yield by setting is: (40 h) 85.1 ± 3.8%; (72 h) 94.6 ± 3.1%.

Turning to `NS(=O)(=O)c1cc2c(cc1Cl)N=CNS2(=O)=O` [Chlorothiazide] + CCCCNC(=O)OCC#CI [3-iodo-2-propynyl butylcarbamate (IPBC)], the growth yield was 102.6 ± 0.32% (40 h) and 106 ± 2.8% (72 h).

For `CCOc1ccc(Cc2nccc3cc(OCC)c(OCC)cc23)cc1OCC` [Ethaverine hydrochloride] + CCCCNC(=O)OCC#CI [3-iodo-2-propynyl butylcarbamate (IPBC)], the growth yield by setting is: (40 h) 55 ± 2.2%; (72 h) 82.3 ± 2.2%.

`CC[C@H]1OC(=O)C[C@@H](O)[C@H](C)[C@@H](O[C@@H]2O[C@H](C)[C@@H](O[C@H]3C[C@@](C)(O)[C@@H](O)[C@H](C)O3)[C@H](N(C)C)[C@H]2O)[C@@H](CC=O)C[C@@H](C)C(=O)/C=C/C(C)=C/[C@@H]1CO[C@@H]1O[C@H](C)[C@@H](O)[C@@H](OC)[C@H]1OC` [Tylosin] + CCCCNC(=O)OCC#CI [3-iodo-2-propynyl butylcarbamate (IPBC)]: the growth yield (40 h) is 95.3 ± 7.9% and the growth yield (72 h) was 95.1 ± 3%.

`CC(C)NC[C@@H](O)COc1ccc(CC(N)=O)cc1` [(R)-(+)-Atenolol] + CCCCNC(=O)OCC#CI [3-iodo-2-propynyl butylcarbamate (IPBC)]: the growth yield is 101 ± 2.1% (40 h) and 98.48 ± 0.52% (72 h).
